Screens (PubChem)
SMARCA2 activ: increases SMARCA2 function in MMTV reporter cells; MG213 cells, MMTV-luciferase reporter, dexamethasone, overnight; activation, % at 9.1 µM; 370,000 compounds, 1% hits; AID 652017; in the data active means activation above about 7.8%;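 further: 0% = vehicle wells and 100% = reference activator wells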
HSF1 activator: increases HSF-1 driven luciferase reporter signal. NIH3T3-HGL HSF-1 luciferase reporter, MG132, 8 h; 100% = twice DMSO control signal. activation, % at 9 µM. 300,000 compounds, 1.7% hits;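 active means mean replicate activation of at least 50% with a set share of replicates each reaching 50%; inconclusive means only one of those two conditions met; inactive means mean below 50% and too few replicates reaching it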;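 further: 0% = median of the neutral control wells and 100% = twice that signal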
esBAF inh: inhibitors of esBAF chromatin remodeling in mouse ES cells. 350,000 compounds, 2% hits. reporter increase, % at 12.5 µM. Bmi1-luciferase knock-in reporter, 24 h; 100% = twice the neutral-well signal; in the data active means activation above about 40%; inconclusive means no clear call, values can overlap the other calls;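 further: 0% = median of the plate's neutral control wells and 100% = double that signal; a rise in the Bmi1 reporter signal indicates esBAF inhibition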
HSF1 inh: HSF1 inhibition; NIH3T3-HGL HSE-luciferase, MG132-induced, luminescence 8 h; stronger effect = lower value; activity change, negative = inhibition, % at 7.5 µM (by protocol); 300,000 compounds, 0.77% hits; AID 2098;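 active means more than half of replicate wells show activity change below -50%, luminescence cut by over half; inconclusive means some wells, but at most half, below -50%; inactive means no replicate well below -50%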;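 further: luciferase reports HSF-1 transcriptional activity via heat shock element; 0% = median of DMSO wells and -100% = zero luminescence signal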
Wnt bcat act: Wnt/beta-catenin pathway activation; Wnt/beta-catenin reporter cell assay, activator, plate reader; activation, % at 9.35 µM; 300,000 compounds, 1.2% hits; in the data active means activation above about 30%, passing the limit was not always enough; inconclusive means no clear call, values can overlap the other calls;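 further: 0% = neutral control wells and 100% = positive control wells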
MITF TRPM1 HTS: MITF TRPM1 promoter activation in melanoma cells; 300,000 compounds, 0.75% hits; activation, % at 12.5 µM; SK-MEL-5 TRPM1-promoter luciferase, 24 h; % of positive control, neutral wells = 0;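 active means mean activation of at least 80% with every replicate also reaching 80%; inconclusive means mean reaches 80% but some replicate falls short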;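 further: 0% = neutral control wells and 100% = parthenolide positive control wells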
Active calls of the source: *; ? = inconclusive; . = no result shown. An excerpt weighted towards active compounds, which were near 4.3% of everything screened.

SMILES	SMARCA2 activ	HSF1 activator	esBAF inh	HSF1 inh	Wnt bcat act	MITF TRPM1 HTS
COCC(C)NC(=O)CCS(=O)(=O)c1nc(-c2ccc(OC)cc2)cc(C(F)(F)F)n1 (stereo not given)	5	238*	-2	179	.	-7
Cc1ccc(NC(=O)Nc2ccc3c(c2)OCO3)cc1F	3	22	.	15	0	126*
COc1ccc(NC(=O)Nc2ccc3c(c2)C(=O)N(C)C[C@H](OC)[C@@H](C)CN[C@@H](C)CO3)cc1	.	.	2	.	.	.
Fc1ccc(CSc2ncnc3c2ncn3C2CCCCO2)cc1 (stereo not given)	1	.	.	.	-3	69
COc1ccc(S(=O)(=O)N(C)C[C@H]2OCCCC[C@@H](C)Oc3ccc(NS(C)(=O)=O)cc3C(=O)N([C@H](C)CO)C[C@H]2C)cc1	.	.	0	.	.	.
C[C@@H]1CN([C@H](C)CO)S(=O)(=O)c2ccc(-c3cccnc3)cc2O[C@H]1CN(C)CC1CCOCC1	.	.	2	.	.	.
Nc1c(-c2ccccc2)cnc2c(-c3ccccc3)cnn12	7	6	-55	-5	12	.
CCCCn1c(SCc2c(C)noc2C)nc2cc(S(N)(=O)=O)ccc21	-1	52*	-15	30	.	-8
CC(=O)N1N=C2c3ccccc3CCC2C1c1cccs1 (stereo not given)	1	13	.	-2	-1	.
CNc1cc(-c2ccc(OC)nc2)ncn1	1	.	50*	.	20	.
CN(Cc1ccsc1)C(=O)CCc1nnc(CCCc2ccccc2)o1	-1	24	?	21	33*	76
Cc1cc(C(=O)COC(=O)c2ccncc2)c(C)n1Cc1ccco1	-1	-46	6	-44	3	18
COc1ccc(NC(=O)Nc2ccc3c(c2)C(=O)N([C@H](C)CO)C[C@H](C)[C@@H](CN(C)S(=O)(=O)c2ccccc2)OCCCC[C@H](C)O3)cc1	.	.	2	.	.	.
C[C@H](CO)N1C[C@H](C)[C@@H](CN(C)C(=O)NC2CCCCC2)Oc2c(NC(=O)NC3CCCCC3)cccc2C1=O	.	.	3	.	.	.
O=C(C[C@@H]1C[C@H]2c3cc(NC(=O)C4CCC4)ccc3O[C@H]2[C@H](CO)O1)NCc1cccnc1	.	.	-1	.	.	.
Cc1cccc(NC(=O)/C=C/c2ccc([N+](=O)[O-])s2)c1	2	-38	.	-47	.	-95
COc1cc(C(Nc2ccccn2)c2ccc3ccc(C)nc3c2O)cc(OC)c1O (stereo not given)	.	183*	12	130	.	.
NC(=O)c1ccc(NC(=O)Nc2ccc3c(c2)OCO3)cc1	2	58*	11	16	16	28
Cc1ccc(NC(=O)c2ccc3c(c2)OCO3)cc1Cl	6	44	30	16	4	51
COc1ccccc1OCC(=O)Nc1ccc(S(=O)(=O)N2CCCC2)cc1	-2	-70	0	-62*	-2	0
O=c1c2ccccc2sc2ccc(NCCCN3CCOCC3)cc12	7	12	10	10	27	72
O=C(Nc1ccc(F)cc1)N1C[C@@H]2[C@H](c3ccccc31)[C@@H](CO)N2C(=O)c1ccncc1	.	.	4	.	.	.
CCOC(=O)CC1NCCc2c1[nH]c1ccc(OC)cc21 (stereo not given)	-2	58*	-2	16	-2	-6
O=C(NCc1ccco1)C1CCN(S(=O)(=O)c2cccc([N+](=O)[O-])c2)CC1	-4	-84	-8	-80*	1	.
COc1ccc(-c2ccc3c(c2)[C@@H]2[C@@H](CCN2C(=O)CN2CCOCC2)[C@@H](CO)N3)cc1	.	.	49*	.	.	.
CSc1ncc(Cl)c(C(=O)Nc2ccccc2C)n1	-3	-9	-2	-1	1	-14
Cc1nc(OCC(C)C)c2sc3nc4c(cc3c2n1)COC(C)(C)C4	8	30	.	1	52*	.
Cc1ccc(C(=O)NC(C#N)=C(Cl)Cl)cc1	-12	151*	.	93	77*	.
COc1cc(OC)cc(OC)c1	-3	.	5	.	4	.
CCc1noc(C)c1C(=O)Nc1nc2ccc(F)cc2s1	4	10	.	12	22	57
